PubChem BioAssay (NCI)
About 79,000 compounds went through this panel and 15% of them were active in at least one assay; those are over-represented in the sample as a whole. Values without a mark were called inactive. Activity calls are given as the source filed them. Cut-off read from the data, not from the text of the source: active = growth inhibition above about 70%; inactive = the rest.

What was measured:
[1] = NCI Yeast Anticancer Drug Screen. Data for the rad50 strain (AID 155);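 note: 0% = growth of vehicle-only cultures of the same strain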; settings: S. cerevisiae rad50 strain growth inhibition; at 50.0 µM; active compounds read high
How it was run: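 Growth of the mutant yeast was measured after compound exposure and referenced to vehicle-treated cultures.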

[2] = NCI Yeast Anticancer Drug Screen. Data for the mec2-1 strain (AID 157); settings: S. cerevisiae mec2-1 strain, at 50.0 µM, active compounds read high
How it was run: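 Growth inhibition is read against vehicle-treated controls after compound exposure of the mec2-1 yeast strain, which is defective in DNA damage repair or cell cycle control.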

[3] = NCI Yeast Anticancer Drug Screen. Data for the sgs1 mgt1 strain (AID 161);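 note: 0% = growth of cultures given vehicle only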; settings: S. cerevisiae sgs1 mgt1 strain, at 50.0 µM, active compounds read high
How it was run: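 Percent growth inhibition was derived by comparing compound-exposed mutant yeast with vehicle-exposed cultures. The strain carries alterations in DNA damage repair.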

[4] = NCI Yeast Anticancer Drug Screen. Data for the bub3 strain (AID 167); settings: S. cerevisiae bub3 mutant strain, at 50.0 µM, active compounds read high
How it was run: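 Whole-cell yeast assay. The mutant strain was incubated with compounds, and growth inhibition was determined by comparison with vehicle-treated cells.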

[5] = NCI Yeast Anticancer Drug Screen. Data for the mlh1 rad18 strain (AID 175); settings: S. cerevisiae mlh1 rad18 strain growth inhibition; at 50.0 µM; active compounds read high
How it was run: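 Cells of a genetically altered yeast strain, deficient in DNA damage repair, were treated with compound. Their growth was then compared with that of vehicle-treated cultures to give inhibition.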

[6] = NCI Yeast Anticancer Drug Screen. Data for the cln2 rad14 strain (AID 165);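 note: 0% = growth equal to vehicle treated cultures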; settings: S. cerevisiae cln2 rad14 strain, at 50.0 µM, active compounds read high
How it was run: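 Growth inhibition, relative to vehicle-treated controls, is the read-out. The test organism is a yeast strain with defined genetic alterations, cln2 rad14.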

CO/N=C1\CC(NC(=O)CNC(=O)OC(C)(C)C)c2ccsc21 (stereo not given)
growth inhibition [1]: 1.45%
growth inhibition [2]: 5.9%
growth inhibition [3]: 6.6%
growth inhibition [4]: -1.7%
growth inhibition [5]: 28.4%

CCc1cc2c(cc1C(=O)/C=C\c1ccco1)C(C)(C)CCC2(C)C
growth inhibition [1]: 97.2% (active)
growth inhibition [2]: 98.2% (active)
growth inhibition [3]: 97.5% (active)
growth inhibition [4]: 97.7% (active)
growth inhibition [5]: 97.8% (active)

N#CC1(C#N)C(c2ccccc2)C=CC12OCCCO2 (stereo not given)
growth inhibition [1]: 10.9%
growth inhibition [2]: 6.75%
growth inhibition [3]: 3.9%
growth inhibition [4]: -5.3%
growth inhibition [5]: 23.2%

COc1ccc(/C=C/c2ccc3ccccc3n2)cc1
growth inhibition [1]: 3.3%
growth inhibition [2]: -20.6%
growth inhibition [3]: 1.65%
growth inhibition [4]: 9.45%
growth inhibition [5]: -16%

CCCCCCCCCCCCCCCC(=O)OCC(COP(=O)(O)OC1CCC2(C)C(=CCC3C2CCC2(C)C(C(C)CCCC(C)C)CCC32)C1)OC(=O)CCCCCCCCCCCCCCC (stereo not given)
growth inhibition [1]: 1.9%
growth inhibition [2]: 4.05%
growth inhibition [3]: 22.2%
growth inhibition [4]: -3.1%
growth inhibition [5]: -4.8%

CCC(C)C(=O)OC1C(=O)OC2CC3C(C)=CC(=O)C(O)C3(C)C3C4(O)OCC23C1C(C)C4O (stereo not given)
growth inhibition [1]: 90.3% (active)
growth inhibition [2]: 93% (active)
growth inhibition [3]: 90% (active)
growth inhibition [4]: 90.6% (active)
growth inhibition [5]: 92.1% (active)

O=C(NCCO)[C@H](O)[C@@H](O)[C@H](O)[C@H](O)CO
growth inhibition [1]: 7.1%
growth inhibition [2]: -2%
growth inhibition [3]: -3.7%
growth inhibition [4]: 14.9%
growth inhibition [5]: 15.2%

C=C1C(=O)O[C@H]2[C@H]1[C@@H](OC(=O)C=C(C)C)CC1=C[C@@H](C[C@@]3(C)O[C@@H]23)OC1=O
growth inhibition [1]: -7.45%
growth inhibition [2]: -7.55%
growth inhibition [3]: 7.4%
growth inhibition [4]: -2.6%
growth inhibition [5]: 7.85%

CCOP(=O)(OCC)c1cc(NC(=O)c2cc(NC(=O)c3cc(NC(=O)Nc4cc(C(=O)Nc5cc(C(=O)Nc6cc(P(=O)(OCC)OCC)c7cccc(P(=O)(OCC)OCC)c7c6)n(C)c5)n(C)c4)cn3C)cn2C)cc2c(P(=O)(OCC)OCC)cccc12
growth inhibition [1]: -5.45%
growth inhibition [2]: -1.55%
growth inhibition [3]: -16.1%
growth inhibition [4]: 2.5%
growth inhibition [5]: 10.7%

O=C(Nc1ccccc1SC(=O)OCc1ccccc1)OCc1ccccc1
growth inhibition [1]: 30.2%
growth inhibition [2]: 4.8%
growth inhibition [3]: 11.6%
growth inhibition [4]: 1.95%
growth inhibition [5]: 1.3%

C#CC(CCC)NCCCC (stereo not given)
growth inhibition [1]: 16.2%
growth inhibition [2]: -8.95%
growth inhibition [3]: -8.8%
growth inhibition [4]: -4.9%
growth inhibition [5]: -1.95%

COc1cc2ccccc2oc1=O
growth inhibition [1]: 21.3%
growth inhibition [2]: 8.85%
growth inhibition [3]: 3.8%
growth inhibition [4]: 5.2%
growth inhibition [5]: 21.6%

Cn1c2c(c(=O)n(C)c1=O)C(=Nc1ccccc1)C(=O)N2
growth inhibition [1]: 0.2%
growth inhibition [2]: 9.25%
growth inhibition [3]: 7.2%
growth inhibition [4]: 1.65%
growth inhibition [5]: 14.3%

O=C(Nc1cc(Cl)ccc1Cl)Oc1ccc(Cl)cc1C(=O)c1ccccc1
growth inhibition [1]: -45%
growth inhibition [2]: -10.4%
growth inhibition [3]: -37.8%
growth inhibition [4]: -35.4%
growth inhibition [5]: -56.9%

O=C1NC(=O)C(=NC2C(=O)NC(=O)NC2=O)C(=O)N1
growth inhibition [1]: 6.65%
growth inhibition [2]: 29.4%
growth inhibition [3]: 31.3%
growth inhibition [4]: 26.1%
growth inhibition [5]: 19.8%

CC1OS(=O)(=O)CS(=O)(=O)OC1C (stereo not given)
growth inhibition [1]: -50.1%
growth inhibition [2]: -24.9%
growth inhibition [3]: -12.8%
growth inhibition [4]: 4.8%
growth inhibition [5]: -6.15%

CCC/C=C(/CC)COC(C)=O
growth inhibition [1]: 3.15%
growth inhibition [2]: -19.1%
growth inhibition [3]: -6.6%
growth inhibition [4]: -5.35%
growth inhibition [5]: -3.85%

C/C(=N/NC(=O)C1CCCO1)c1ccc(C)cc1 (stereo not given)
growth inhibition [1]: 0.95%
growth inhibition [2]: -6.5%
growth inhibition [3]: -4.75%
growth inhibition [4]: -6.5%
growth inhibition [5]: -28.9%

c1ccc2c(c1)SCCCSCCSCCCS2
growth inhibition [1]: -15.2%
growth inhibition [2]: -0.65%
growth inhibition [3]: 8.1%
growth inhibition [4]: 20.6%
growth inhibition [5]: 2.6%

CCC(=O)N1CCN(C(=O)CC)CC1
growth inhibition [1]: 6.4%
growth inhibition [2]: -2.45%
growth inhibition [3]: -5.25%
growth inhibition [4]: 1.95%
growth inhibition [5]: -2.25%

COc1ccc(OC)c(/C=C/c2ccccc2)c1
growth inhibition [1]: 0.5%
growth inhibition [2]: -29.1%
growth inhibition [3]: 8.25%
growth inhibition [4]: 1.6%
growth inhibition [5]: -14.9%

CCOc1c(/C=C\c2cc(/C=C/c3cccc(OC)c3OCC)c([N+](=O)[O-])cc2[N+](=O)[O-])cccc1OC
growth inhibition [1]: 16.4%
growth inhibition [2]: -13.7%
growth inhibition [3]: 1.75%
growth inhibition [4]: -4.45%
growth inhibition [5]: 9.55%

Cn1c(=O)c2c(-c3ccccc3)cc(-c3ccccc3)nc2n(C)c1=O
growth inhibition [1]: -18.8%
growth inhibition [2]: -16.1%
growth inhibition [3]: 1.95%
growth inhibition [4]: -10.7%
growth inhibition [5]: -21.4%

COC(=O)c1ccccc1-n1c(-c2ccc([N+](=O)[O-])cc2)csc1=NC(=O)c1cccc([N+](=O)[O-])c1
growth inhibition [1]: -2.15%
growth inhibition [2]: -2.15%
growth inhibition [3]: 19.4%
growth inhibition [4]: -1.15%
growth inhibition [5]: 12.7%

Clc1nc(Sc2ccc(Br)cc2)c(Cl)c(Sc2ccc(Br)cc2)n1
growth inhibition [1]: -18.9%
growth inhibition [2]: -2.3%
growth inhibition [3]: 8.05%
growth inhibition [4]: 1.5%
growth inhibition [5]: -17.6%

CCCCCCCCCCCCCCCCCC
growth inhibition [1]: -9.7%
growth inhibition [2]: -6.9%
growth inhibition [3]: -16.2%
growth inhibition [4]: 0.25%
growth inhibition [5]: -2.15%

COc1cc(CN2CCCCC2)cc2cc(C(=O)O)c(=O)oc12
growth inhibition [1]: 8.75%
growth inhibition [2]: 7.55%
growth inhibition [3]: -34.9%
growth inhibition [4]: -15.3%
growth inhibition [5]: -11.9%

CCC(Nc1ccccc1)C(=O)O (stereo not given)
growth inhibition [1]: -4.45%
growth inhibition [2]: -13.7%
growth inhibition [3]: -8.9%
growth inhibition [4]: -8.7%
growth inhibition [5]: 4.15%

Nc1cccc([N+](=O)[O-])c1O
growth inhibition [1]: 4.75%
growth inhibition [2]: 2.45%
growth inhibition [3]: 12.7%
growth inhibition [4]: 5.4%
growth inhibition [5]: 12.4%

O=C(c1ccc(O)cc1)C1N=NCC1c1ccccc1 (stereo not given)
growth inhibition [1]: -15.8%
growth inhibition [2]: -9.8%
growth inhibition [3]: -11.8%
growth inhibition [4]: 56.8%
growth inhibition [5]: 13.8%

COC(=O)N1CCc2c([nH]oc2=O)C1
growth inhibition [1]: -6.75%
growth inhibition [2]: -5.4%
growth inhibition [3]: -4.5%
growth inhibition [4]: -0.8%
growth inhibition [5]: -3.75%

COC(=O)C1C2OC(C(Br)C2Br)C1C(=O)OC (stereo not given)
growth inhibition [1]: -12.1%
growth inhibition [2]: -9.5%
growth inhibition [3]: -1.15%
growth inhibition [4]: -1.65%
growth inhibition [5]: -10.2%

NC(=O)c1nnc2cc(F)c(F)cc2c1N
growth inhibition [1]: -15.8%
growth inhibition [2]: -20.8%
growth inhibition [3]: -9.65%
growth inhibition [4]: 9.5%
growth inhibition [5]: -16.6%

CCN1CC(O)c2cc(N=NC(N)=O)c(O)cc21 (stereo not given)
growth inhibition [1]: -3.3%
growth inhibition [2]: 14.9%
growth inhibition [3]: 3.1%
growth inhibition [4]: 3.85%
growth inhibition [5]: 23%

c1cc(-c2nnc(-c3ccncc3)s2)ccn1
growth inhibition [1]: 6.2%
growth inhibition [2]: -1.35%
growth inhibition [3]: -9.25%
growth inhibition [4]: 14.5%
growth inhibition [5]: -8.15%

CC1=NN(c2nc(N)nc(CN3CCOCC3)n2)C(C)(C)C1
growth inhibition [1]: 30.1%
growth inhibition [2]: 3.5%
growth inhibition [3]: 17.4%
growth inhibition [4]: 5.75%
growth inhibition [5]: -2.05%

C/C(=N/O)c1ccc(O)cc1O
growth inhibition [1]: -16.7%
growth inhibition [2]: -1.2%
growth inhibition [3]: 3.65%
growth inhibition [4]: 5.15%
growth inhibition [5]: 13.8%

Cc1nc(=S)[nH][nH]1
growth inhibition [1]: -0.75%
growth inhibition [2]: 16.9%
growth inhibition [3]: 6.15%
growth inhibition [4]: 8.15%
growth inhibition [5]: 1%

N=C(N)c1ccc(OCCOc2cccc(N)c2)cc1
growth inhibition [1]: 3.35%
growth inhibition [2]: -15.8%
growth inhibition [3]: 11.2%
growth inhibition [4]: -5%
growth inhibition [5]: 13.5%

NC(=O)OCc1c(-c2ccccc2)nn(-c2ccccc2)c1COC(N)=O
growth inhibition [1]: -26.2%
growth inhibition [2]: -31%
growth inhibition [6]: -19.6%
growth inhibition [4]: 1.05%
growth inhibition [5]: -16.2%

CC(=O)c1ccc2c(ccc3ccccc32)c1O
growth inhibition [1]: -16.5%
growth inhibition [2]: -11.6%
growth inhibition [6]: -8.8%
growth inhibition [4]: -2.45%
growth inhibition [5]: 0.7%

COC(=O)CCN(C)c1ccccc1
growth inhibition [1]: -4.7%
growth inhibition [2]: -0.55%
growth inhibition [6]: -8.15%
growth inhibition [4]: 3.65%
growth inhibition [5]: -7.5%

Cc1oc(C)c2c(N=Nc3ccc([N+](=O)[O-])cc3[N+](=O)[O-])c3ccccc3c(O)c12
growth inhibition [1]: 25%
growth inhibition [2]: 25.1%
growth inhibition [6]: -27.6%
growth inhibition [4]: 37.5%
growth inhibition [5]: 49.6%

C=CCNC(=S)Nc1cccc(OC(=O)NC2CCCCC2)c1
growth inhibition [1]: -0.15%
growth inhibition [2]: 2.05%
growth inhibition [6]: -19.6%
growth inhibition [4]: 14.3%
growth inhibition [5]: -4.7%

Nc1cccc2c(=O)[nH][nH]c(=O)c12
growth inhibition [1]: 16.6%
growth inhibition [2]: -3.1%
growth inhibition [6]: 9.95%
growth inhibition [4]: 14.8%
growth inhibition [5]: 22.1%
